Data from PubChem BioAssay AID1159580 (chemical genetic matrix, 2015).
In all, about 5,500 compounds went through this assay and about 2,000 (36%) were called active. Another 18% or so got no clear call; they are omitted. Rule as the data show it: active = normalized growth mostly below about 0.91 (no sharp cut-off); inconclusive = no clear call, values can overlap the other calls; inactive = mostly above about 0.92. Some of the results follow.

Assay: chemical genetic growth profiling, strain panel (AID 1159580);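 also: tested at 20 µM; growth read once vehicle control cultures reached saturation at 30 °C; 1 = growth at the plate median or of vehicle wells; lower values mean less growth of the strain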
Settings: S. cerevisiae deletion strains, growth OD
[1] = locus YAL040C, strain CLN3, active compounds read low
[2] = locus YDR150W, strain NUM1, active compounds read low
[3] = locus YDR363W, strain ESC2, active compounds read low
[4] = locus YER002W, strain NOP16, active compounds read low
[5] = locus YGR078C, strain PAC10, active compounds read low
[6] = locus YNL128W, strain TEP1, active compounds read low
[7] = locus YNL175C, strain NOP13, active compounds read low
[8] = locus YNL197C, strain WHI3, active compounds read low
[9] = locus YNL224C, strain SQS1, active compounds read low
[10] = locus YNL322C, strain KRE1, active compounds read low
[11] = locus YOR083W, strain WHI5 (second series), active compounds read low
[12] = locus YCL061C, strain MRC1 (second series), active compounds read low
[13] = locus YMR307W, strain GAS1, active compounds read low
[14] = locus YNL153C, strain GIM3, active compounds read low

Measured: normalized growth

C[N+](C)(C)CC=O
inactive: [1] 0.989 | [2] 1.01 | [3] 0.979 | [4] 0.989 | [5] 1.01 | locus YJR075W, strain HOC1, active compounds read low 0.999 | [6] 0.981 | [7] 1 | [8] 1.04 | [9] 0.993 | [10] 0.994 | [11] 1.06 | locus YPL055C, strain LGE1, active compounds read low 1.03

C/C=C(/C)C(=O)O[C@H]1C(C)=C2[C@H]([C@@H]1OC(=O)CCCCCCC)[C@@](C)(OC(C)=O)C[C@H](OC(=O)CCC)[C@@]1(O)[C@H]2OC(=O)[C@@]1(C)O
inactive: [1] 1 | [12] 0.995 | [2] 1.01 | [3] 1.02 | [4] 1.01 | [5] 0.995 | locus YGR229C, strain SMI1, active compounds read low 1.05 | locus YMR263W, strain SAP30, active compounds read low 0.995 | [13] 0.968 | [6] 1.03 | [7] 1.02 | [8] 0.984 | [9] 0.988 | [11] 1

CCCCCC(CC(=O)NO)C(=O)NC(C(=O)N1CCCC1CO)C(C)C (stereo not drawn)
inactive: [1] 0.97 | [12] 0.995 | [3] 1.06 | [4] 0.971 | [5] 0.976 | [14] 0.976 | [7] 0.96 | [8] 0.987 | [9] 1.01 | [10] 1.01 | [11] 0.964 | locus YPL241C, strain CIN2, active compounds read low 0.97

COC(=O)C[C@H]1C(C)(C)C(OC(C)=O)[C@]2(O)C=C3C4CC(=O)O[C@@H](c5ccoc5)[C@]4(C)CCC3[C@@]1(C)C2=O (stereo partly drawn)
inactive: locus YBR021W, strain FUR4, active compounds read low 0.996 | locus YBR229C, strain ROT2, active compounds read low 1 | locus YCL029C, strain bik1, active compounds read low 1.01 | locus YDL035C, strain GPR1, active compounds read low 1 | locus YDL074C, strain BRE1, active compounds read low 1 | locus YDL101C, strain DUN1, active compounds read low 1.01 | locus YDL134C, strain PPH21, active compounds read low 1.02 | locus YDL185W, strain tfp1, active compounds read low 1.02 | locus YDL192W, strain arf1, active compounds read low 1 | locus YDR101C, strain arx1, active compounds read low 1.01 | locus YDR162C, strain NBP2, active compounds read low 1.01 | locus YDR318W, strain mcm21, active compounds read low 1.01 | locus YDR388W, active compounds read low 1 | locus YDR502C, strain sam2, active compounds read low 1.02 | locus YER110C, active compounds read low 1 | locus YER155C, strain BEM2, active compounds read low 1 | locus YER167W, strain BCK2, active compounds read low 1.01 | locus YGL078C, strain dbp3, active compounds read low 1.02 | locus YGL086W, strain mad1, active compounds read low 1 | locus YGL248W, strain PDE1, active compounds read low 1 | locus YGR135W, strain pre9, active compounds read low 1.02 | locus YGR252W, strain gcn5, active compounds read low 0.975 | locus YHR030C, strain SLT2, active compounds read low 1.01 | locus YHR079C, strain IRE1 (second series), active compounds read low 1.02 | locus YHR094C, strain hxt1, active compounds read low 1.01 | locus YHR129C, strain ARP1, active compounds read low 1 | locus YHR200W, strain rpn10, active compounds read low 1.01 | locus YIL066C, strain RNR3, active compounds read low 0.997 | locus YIL073C, strain SPO22, active compounds read low 1.06 | locus YIL125W, strain kgd1, active compounds read low 1.01 | locus YIR030C, strain dcg1, active compounds read low 1 | locus YJL095W, strain BCK1, active compounds read low 1.03 | locus YJL134W, strain LCB3, active compounds read low 1 | locus YJL168C, strain set2, active compounds read low 1.01 | locus YJL187C, strain SWE1 (second series), active compounds read low 1.02 | locus YKL009W, strain mrt4, active compounds read low 0.992 | locus YKL068W, active compounds read low 1.01 | locus YKL085W, strain MDH1 (second series), active compounds read low 1.01 | locus YKL085W, strain MDH1, active compounds read low 1.01 | locus YKR001C, strain vps1, active compounds read low 1.01 | locus YLR039C, strain RIC1, active compounds read low 1.02 | locus YLR058C, strain SHM2, active compounds read low 1 | locus YLR102C, strain apc9, active compounds read low 1.01 | locus YLR268W, strain sec22, active compounds read low 1.01 | locus YLR330W, strain CHS5, active compounds read low 1.01 | locus YLR371W, strain rom2, active compounds read low 1.01 | locus YLR418C, strain cdc73, active compounds read low 1.03 | locus YML016C, strain PPZ1, active compounds read low 0.999 | locus YML032C, strain rad52, active compounds read low 1.01 | locus YML124C, strain tub3, active compounds read low 1.01 | locus YMR078C, strain ctf18, active compounds read low 1.01 | locus YMR223W, strain ubp8, active compounds read low 1.01 | [13] 1.04 | locus YNL067W, strain RPL9B, active compounds read low 1.02 | [14] 1.02 | locus YNL233W, strain BNI4, active compounds read low 1.02 | locus YNL250W, strain rad50, active compounds read low 1.01 | locus YNL271C, strain bni1, active compounds read low 1.01 | locus YNL298W, strain CLA4, active compounds read low 1 | locus YNL307C, strain MCK1, active compounds read low 1.01 | locus YNR052C, strain pop2, active compounds read low 1.01 | locus YOL012C, strain htz1 0.877 | locus YOL147C, strain pex11, active compounds read low 1.01 | locus YOR061W, strain CKA2, active compounds read low 0.997 | locus YOR069W, strain VPS5, active compounds read low 1 | locus YOR136W, strain idh2, active compounds read low 1.02 | locus YOR144C, strain elg1, active compounds read low 1 | locus YOR184W, strain ser1, active compounds read low 0.999 | locus YOR316C, strain cot1, active compounds read low 1.01 | locus YPR119W, strain clb2, active compounds read low 1.02 | locus YPR141C, strain kar3, active compounds read low 1.01 | locus YPR163C, strain tif3, active compounds read low 1.01 | locus YPR167C, strain met16, active compounds read low 1.01 | strain wtn01, active compounds read low 0.991
